Lmaj promast – Leishmania major promastigote growth inhibition, primary screen. Leishmania major promastigotes, resazurin fluorescence viability. inhibition, % at 10 µM. actives 9% (n = 200,000). AID 1063, 2008; in the data active means inhibition above about 50%;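 further: promastigotes grown with compound for 44 hours at 28 °C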
WT yeast gro inh – growth inhibition of WT strain, primary screen, mitochondrial fusion inhibitor project, WT and mutant strains, chemical genetic | mitochondrial fusion phenotypic screen | inhibition, % at 10 µM | actives 2.1% (n = 190,000) | AID 1362, 2008; in the data active means inhibition above about 58%; tested in S. cerevisiae
Cl transport mod – KCC2 cotransporter modulators, thallium flux, primary screen, cell-based, HEK293 KCC2, FluoZin-2 fluorescence, MLSMR | KCC2 cells, thallium flux FluoZin-2 fluorescence | B-score of Tl+ flux slope (higher = more flux/activation; lower = inhibition) at 10 µM | actives 2.2% (n = 190,000) | AID 1456, 2008;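 active means thallium flux slope and its plate-corrected score both differing from the plate sample mean at a set confidence after two filtering rounds, in either direction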;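 further: slope of fluorescence scaled to starting intensity during 10 to 20 s after thallium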
Insulin prom up – insulin promoter activators in MIN6 cells, imaging, high-content screening, mouse beta cells | MIN6 insulin promoter-GFP reporter; hits give high values | z-score at 5 µM | actives 0.3% (n = 190,000);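 active means z-score above 3 at 5 µM with at least 500 cells counted in the well; inconclusive means wells under 500 cells, flagged as cytotoxic or low count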
ROMK mod – ROMK potassium channel modulators, primary screen, cell-based, thallium flux, MLSMR library. ATP-sensitive inward rectifier potassium channel 1 (Homo sapiens), P48048. Tet-inducible ROMK, thallium flux fluorescence; actives lie on both sides. B-score at 10 µM. actives 2% (n = 130,000). AID 1918, 2009;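 active means signal ratio slope over the read window, or its plate-corrected B-score, at least 3 SD from the plate mean, either direction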;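 further: B-score of the F/F0 ratio slope over 7 to 12 s after thallium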
Target sequence (P48048 whole entry, looked up): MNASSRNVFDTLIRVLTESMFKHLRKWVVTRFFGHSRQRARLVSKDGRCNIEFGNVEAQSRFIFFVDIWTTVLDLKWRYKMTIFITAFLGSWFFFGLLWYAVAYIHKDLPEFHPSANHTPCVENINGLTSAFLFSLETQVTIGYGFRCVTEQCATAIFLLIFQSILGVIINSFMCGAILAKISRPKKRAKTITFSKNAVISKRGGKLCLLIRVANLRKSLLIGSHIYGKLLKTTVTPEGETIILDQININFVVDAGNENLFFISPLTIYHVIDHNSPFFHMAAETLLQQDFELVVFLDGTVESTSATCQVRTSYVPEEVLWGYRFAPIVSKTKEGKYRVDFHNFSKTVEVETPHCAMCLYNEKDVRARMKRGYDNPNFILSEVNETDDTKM
Insulin prom inh – inhibitors of insulin promoter-driven GFP, primary screen, imaging, TRM-6 cells (human fetal islet line), eGFP reporter, cell count. AID 1273, 2008. reporter expression induced with tamoxifen. actives 0.9% (n = 130,000). inhibition, % at 2 µM;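 active means inhibition above the mean plus 3 SD, with well images judged a real hit on visual review, cut at about 60% in these data, passing the limit was not always enough; inconclusive means inhibition over the cutoff but images rejected on review; inactive means inhibition not above the cutoff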
KCC2 secondary – KCC2 modulators in sodium-free buffer, confirmation, cell-based, HEK293 KCC2, thallium flux, secondary assay. shares compounds with Cl transport mod. FluoZin2 fluorescence; hits give high values. normalised thallium flux (F/F0 slope) at 10 µM. actives 15% (n = 3,700);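 active means thallium flux slope above the same plate's solvent-only control mean plus 3 SD; inconclusive means the two replicate wells disagree; inactive means no significant difference from solvent-only control wells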
KCC2 bumet counter – thallium flux persisting under bumetanide in KCC2 cells, confirmation, counter-screen for KCC2 modulator project, cell-based, HEK293 KCC2, FluoZin2, secondary assay 3 | actives 49% (n = 3,700) | shares compounds with Cl transport mod | AID 1714, 2009 | normalized thallium flux at 10 µM | HEK293-KCC2 + bumetanide/ouabain; hits give high values;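 active means thallium entry rate above the same plate's blocked-transporter control wells by more than 3 SD; inconclusive means the two repeat wells disagree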;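 further: raw slope of fluorescence over initial fluorescence between 10 and 20 s after thallium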
KCC2 sec2 – KCC2 modulators without ouabain present, confirmation, cell-based, HEK293 KCC2, thallium flux, FluoZin2, secondary assay 2 | thallium flux FluoZin2 fluorescence; actives lie on both sides; F/F0 rise rate, 10–20 s post-thallium | actives 23% (n = 3,700) | shares compounds with Cl transport mod | normalized thallium flux at 10 µM | AID 1715, 2009;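 active means thallium flux slope more than 3 SD above or below the plate's solvent-only control mean, mostly below; inconclusive means the two repeat wells disagreed; inactive means no significant shift from solvent-only controls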;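 further: raw slope with 0.1% DMSO as baseline and bumetanide as block control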
HEK293 Tl flux – thallium flux modulation in parental HEK cells, confirmation, counter-screen for KCC2 modulator project, cell-based, counterscreen 1; shares compounds with Cl transport mod; HEK293 parental cells, thallium flux FluoZin2, ouabain; baseline-ratio fluorescence slope, 10–20 s after thallium; thallium flux rate (normalised fluorescence) at 10 µM; actives 46% (n = 3,700); AID 1716, 2009;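 active means thallium flux rate significantly above the same plate's solvent-only control wells, beyond their mean plus 3 SD; inconclusive means the two replicate wells gave conflicting results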
KCC2 ouabain – KCC2 inhibitors and activators, ouabain retest, confirmation, HEK-KCC2 cells; shares compounds with Cl transport mod; raw Tl+ flux slope (below DMSO = inhibition, above = activation) at 10 µM; AID 1717, 2009; actives 48% (n = 3,700); HEK293-KCC2, thallium flux FluoZin2 fluorescence; bidirectional: low = inhibitor, high = activator;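 active means thallium flux slope beyond 3 SD from same-plate DMSO control mean in most replicates, usually higher, sometimes lower; inconclusive means repeat tests gave conflicting results; inactive means no significant difference from controls in most replicates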;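 further: slope of initial-normalized fluorescence between seconds 10 and 20 after thallium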
HEK293 Tl flux2 – native HEK Tl+ uptake effects, second counter-screen – HEK cells, counterscreen 2, counter-screen for KCC2 modulator project, confirmation | shares compounds with Cl transport mod | HEK293 parental, thallium flux FluoZin-2 fluorescence slope | thallium flux slope at 10 µM | actives 33% (n = 3,700) | AID 1718, 2009;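 active means thallium flux slope above the same plate's solvent-control mean plus 3 SD in both duplicate wells; inconclusive means duplicate wells that disagreed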;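 further: run without ouabain in cells lacking the KCC2 cotransporter; slope of fluorescence scaled to its starting value between 10 and 20 s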
An asterisk follows results filed as active; ? = inconclusive; . = not tested or not shown. Hits are enriched below; roughly 12% of the tested compounds scored in any of these assays.

SMILES	Lmaj promast	WT yeast gro inh	Cl transport mod	Insulin prom up	ROMK mod	Insulin prom inh	KCC2 secondary	KCC2 bumet counter	KCC2 sec2	HEK293 Tl flux	KCC2 ouabain	HEK293 Tl flux2
CC(C)(C)NC(=O)c1ccc(Sc2ccccc2)c([N+](=O)[O-])c1	2.8	26.3	.	-0.72	.	-175.0	.	.	.	.	.	.
CC1C/C(=N\NC(=O)c2ccc([N+](=O)[O-])cc2)CC(C)(C)C1 (stereo not given)	.	.	5.43*	0.35	.	.	0.0103	0.0163*	0.0291	0.00901*	0.027*	?
c1ccc(CC2CCN(c3nnnn3-c3ccccc3)CC2)cc1	10.0	61.5*	.	-0.01	-0.382	23.5	0.00669	0.00575	0.028	?	0.0163*	0.00904
CCOC(=O)CC1C(=O)NCCN1c1nc2c(C)cccn2c(=O)c1/C=C1\SC(=S)N(CC(C)C)C1=O (stereo not given)	.	.	-9.05*	16.9*	.	.	0.000693*	-0.00591*	0.0138*	-0.00232*	-0.00164*	0.00405*
CCCC1CCC(c2nc(-c3cccnc3)no2)CC1 (stereo not given)	-4.4	30.9	1.58	2.25	.	29.0	.	.	.	.	.	.
CCOC(=O)c1sc(NC(=O)CCN2CC(C)OC(C)C2)c(C(=O)OCC)c1C (stereo not given)	-4.5	0.1	0.5	.	2.73	5.4	.	.	.	.	.	.
CCCc1cc(C(=O)NNC(=S)Nc2cccc(C)c2)cs1	0.6	28.4	31*	.	.	-3.7	0.00583	0.0829*	0.0627*	0.0771*	0.0652*	0.0442*
Cc1cccc(OCC(=O)Nc2cc(C)on2)c1	-2.9	-5.0	-0.0103	.	.	37.5	.	.	.	.	.	.
COc1ccc(C(=O)c2ccc(OC)cc2O)c(O)c1	-0.9	6.9	5.76*	0.38	-0.0312	.	0.00876	0.00529	0.029	0.00724	0.0264	0.00974
Cc1cccc(NC(=S)NNC(=O)c2cc3c(s2)CCC(C)C3)c1C (stereo not given)	13.6	-14.3	36.9*	0.58	-0.48	-29.7	0.00658	0.0803*	0.0614*	0.0638*	0.0625*	0.0593*
Fc1ccccc1CSc1nncn1NC/C=C/c1ccccc1	-0.9	9.2	-4.77*	.	.	28.0	0.00727	0.0086*	?	0.00752	0.017	0.0112
O=C(Cn1ccc2ccccc2c1=O)NCCC(=O)N1CCN(c2cccc(Cl)c2)CC1	-6.0	9.8	-2.8*	.	0.11	30.6	0.00726	0.00659	0.0338	0.00731	?	0.0111
Cc1cccc(NC2=C(Cl)C(=O)OC2OC(C)C)c1 (stereo not given)	3.2	11.8	0.0536	-0.53	-0.624	.	.	.	.	.	.	.
c1ccc(-c2noc(-c3ccccc3-c3ccccc3)n2)cc1	1.1	71.6*	5.63*	.	0.701	51.7	0.00644	0.00374	0.0324	0.00737	0.0194	0.0103

High-throughput results as filed in PubChem.
